Most compounds without a hit are left out; they make up all but 6.5% or so of the library.
Giardia killer – Giardia lamblia killing. Giardia lamblia trophozoite viability. activity change, % at 7.66 µM, hits read low. 340,000 tested, 0.15% active; in the data active = activity change below about -80%; inconclusive = between about -30% and that limit;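 note: parasites exposed to compound for two days anaerobically before the ATP read; % is set by controls: 0 for no effect and ±100 for the full control effect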
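Giardia trophozoites, 100 cells per well, were exposed to compounds for 48 hrs at 37 deg C under anaerobic conditions; viability was then read as ATP content by bioluminescence after 15-30 min at room temperature.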
HT1080-NT tox – kills 2HG-producing HT-1080-NT fibrosarcoma cells; HT-1080-NT fibrosarcoma viability, CellTiter-Glo ATP luminescence, 48 h; Potency, µM (doses to about 46.1 µM), without a hit: at the highest dose activity, negative = less viability, actives largely listed as cytotoxic; 360,000 tested, 1.6% active;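 note: NT is the 2HG producing partner of a matched IDH1 knockdown line; potency is the fitted concentration of half-maximal effect; 0% = DMSO-treated cells and -100% = media-only wells without cells; nearly all actives have a fitted effect of over 55% in size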
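HT-1080-NT; 750 cells/well; 5% FBS RPMI; 48 h compound, 37 degrees C; CellTiter-Glo luminescence; curve fitting and curve-class assignment.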
HepG2 tox – kills HepG2 cells in TGF-b inhibitor counter-screen. HepG2 CAGA-GFP viability, ATP luminescence, 18 h. Potency, µM (doses to about 46.1 µM), for inactives: at the top dose activity change, negative = cytotoxicity, actives largely listed as cytotoxic. 410,000 tested, 0.76% active; note: potency is the fitted concentration of half-maximal effect
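HepG2 CAGA-GFP cells (1000/well, DMEM with 1% FBS) received compound, then TGF-beta at 500 pg/mL final, and were incubated 18 hours at 37 degrees C. Viability was read by CellTiter-Glo luminescence. Media-only wells were set as complete cell-killing and DMSO as no toxicity.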
HT1080 IDH1KD tx – toxicity to HT-1080 IDH1 knockdown cells (counter line); AID 686971; 360,000 tested, 2% active; Potency, µM (highest dose often 46.1 µM), without a hit: at the top dose activity, negative = toxicity, hits mostly cytotoxic; HT-1080 IDH1 knockdown viability, ATP luminescence, 48 h;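 note: potency is the fitted concentration of half-maximal effect; 0% = DMSO wells and -100% = cell-free medium wells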
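% activity derives from luminescence (CellTiter-Glo), normalised to DMSO and no-cell wells. HT-1080-IDH1KD cells, 750/well, had 48 h compound exposure at 37 °C.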
TGFb SMAD3 inh – inhibitors of TGF-b signaling. HepG2 CAGA-GFP TGF-b/SMAD3 reporter, GFP fluorescence, 18 h; TGF-beta stimulated, 500 pg/mL final. Potency, µM (series often up to 46.1 µM), for the others: top-dose activity, negative = inhibition, usual class: inhibitors. 410,000 tested, 1.2% active; note: potency is the fitted concentration of half-maximal effect; % is set by controls: 0 for no effect and ±100 for the full control effect; nearly all actives have a fitted effect of over 65% in size
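GFP signal (ex488/em500-530) from TGF-beta-stimulated HEPG2 CAGA-GFP cells, 500 pg/mL final, 18 h at 37 degrees C in DMEM plus 1% FBS, normalized to unstimulated and DMSO-stimulated controls.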
IL-1B inflam inh – blocks inflammasome-driven IL-1 beta release; THP-1 LPS/ATP IL-1B secretion, AlphaLISA, 16 h; hits give low values; activity change, % at 57.5 µM; 360,000 tested, 4.7% active; AID 743279; in the data active = activity change below about -50%; inconclusive = mostly about -30% to -49%; note: % is set by controls: 0 for no effect and ±100 for the full control effect
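Secreted IL-1B measured by AlphaLISA bead assay after 16 h compound exposure of THP-1 cells; compounds (final up to 57.5 uM) added 1 h before LPS (250 ng/mL) and ATP (1.25 mM) stimulation; lower signal means less secretion.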
Active calls of the source: *; ? = inconclusive; · = no result shown; [ ] = another dose, or the depositor's remark. Unless noted, calls come from the whole dose curve; as a rule, active = well fitted curve in the direction sought with a large enough effect; inconclusive = small, poorly fitted or top-dose-only effect, or another doubt; inactive = no such curve, though single readings can be large; an effect the other way counts as inactive or inconclusive.

SMILES	Giardia killer	HT1080-NT tox	HepG2 tox	HT1080 IDH1KD tx	TGFb SMAD3 inh	IL-1B inflam inh
COc1ccc(CNc2nc(S(=O)(=O)c3ccccc3)c(Cl)s2)cc1OC	-6.7	?	-24.7%	?	?	?
Fc1ccc(N/N=C2/CC(c3ccccc3)Oc3ccccc32)c(F)c1 (stereo unspecified)	-23.0	-9.3%	-24.1%	-11.8%	-1.1%	-52.0*
COc1cc(C2Nc3cccc4cccc(c34)N2)ccc1O	-13.0	-16.1%	-2.8%	-16.8%	-12.1%	-82.8*
COc1ccc(NC(=O)NCCCN2CCc3ccccc3C2)cc1	0.4	-9.0%	-1.0%	-1.2%	-1.9%	-11.6
Cc1ccc(S(=O)(=O)Nc2cccnc2Oc2ccc(Cl)cc2)cc1	-7.2	1.0%	-5.0%	-8.0%	13.4%	0.0
Cc1cc(OCC(=O)Nc2ccncc2)cc(C)c1Br	-4.8	-23.5%	-1.0%	10.3µM*	-1.6%	-50.3*
COc1cccc(/C=N/NC(=O)c2ccccc2)c1OS(=O)(=O)c1ccccc1	4.2	-12.0%	-25.9%	-7.4%	0.7%	-25.7
COc1ccc2cc3cc(C(=O)NCCCN4CCC(C)CC4)oc3nc2c1	11.9	-24.8%	-5.2%	-23.7%	-0.1%	-83.1*
COc1cc(NC(=O)c2cnn3c(C)cc(C)nc23)c(OC)cc1Cl	24.3	2.5%	-18.3%	-1.7%	-7.0%	12.0
O=[N+]([O-])c1ccc(N2CCN(c3ccccn3)CC2)c(Cl)c1	-17.6	-19.6%	0.2%	-13.1%	-3.8%	-58.7*
NS(=O)(=O)c1cccc(NC(=O)c2cc(=O)c3ccccc3o2)c1	21.9	7.8%	2.7%	11.6%	-5.6%	-6.1
COc1cc2c(=O)[nH]c3cc([N+](=O)[O-])ccc3c2cc1[N+](=O)[O-]	·	2.6%	-1.9%	1.9%	2.7%	4.7
CC(=O)c1c(C)[nH]c(C(=O)OC(C)C(=O)Nc2ccc(C)c(S(=O)(=O)N3CCOCC3)c2)c1C (stereo unspecified)	6.0	-7.6%	-9.5%	-15.3%	-12.5%	40.2
COc1ccc(/C=N/Nc2nc(-c3ccc(Cl)cc3)cc(C(F)(F)F)n2)cc1OC	4.2	1.8%	-11.9%	-0.3%	?	-52.9*
CCSC1=C(C#N)C(CC(C)C)C2=C(CCCC2=O)N1 (stereo unspecified)	-13.1	1.2%	-15.3%	0.3%	-5.1%	10.2
O=C(O)CCNC(=O)c1ccc(NC(=O)C(c2ccccc2)c2ccccc2)cc1	?	2.6%	-2.6%	0.0%	-3.5%	12.6
O=c1[nH]c(CSc2nc3ccccc3[nH]2)nc2c1cnn2-c1ccccc1	8.9	23.1µM*	-41.5%	?	-1.8%	-66.7*
O=C1C=C(c2ccc3ccccc3c2)C[C@@H](c2ccc(Cl)cc2)C1	-22.5	11.8%	-10.6%	6.4%	?	?
Cn1c(=O)c([N+](=O)[O-])c(N2CCSCC2)c2ccccc21	2.0	-9.5%	-18.3%	-10.5%	-3.4%	-22.2
CCCCCCCC(=O)OCC(=O)[C@@]1(O)CC[C@H]2[C@@H]3CCC4=CC(=O)CC[C@]4(C)[C@H]3[C@@H](O)C[C@@]21C	7.2	-16.5%	2.4%	5.5%	7.1%	-53.0*
CN(C)CCC=C1c2ccccc2C=Cc2ccccc21	23.7	?	-21.8%	?	4.9%	?
CN1CCN(c2nc(C(N)=O)cc(-c3ccccc3)n2)CC1	4.7	3.6%	-12.9%	0.2%	2.0%	-57.4*
CCOC(=O)c1cc(-c2ccc(C)cc2)n(CC(=O)Nc2cccc(C(C)=O)c2)c1C	·	·	-21.6%	·	-6.6%	·
Cc1ccc(S(=O)(=O)N2C[C@H]3C(=O)C[C@@H](c4cccs4)N(S(=O)(=O)c4ccc(C)cc4)[C@H]3C[C@H]2c2ccccc2)cc1	·	17.7%	-0.6%	13.9%	2.3%	-57.7*

High-throughput results as filed in PubChem.
